Experimental data: PubChem BioAssay (EPA / NIEHS)
Several values for one entry are separate records, joined by “and”; a condition that tells them apart may be missing. Identical values can stand only once. Where a structure was tested more than once in an assay, its records may differ in their call. Activity calls are given as the source filed them. The calls were made as follows: active = hit-call score of the fitted dose curve at least 0.9, where 1 is the maximum; inactive = score below 0.9.

Assays:
[1] = read-out: Vascular cell adhesion molecule 1 (VCAM1), VCAM1 (gene 7412); assay: BSK_4H_VCAM1: BioMAP Diversity Plus: 4H Assay for Vascular cell adhesion molecule 1 (VCAM1) Biomarker Activity (AID 2283033); details: primary human endothelial cells (HUVEC); actives raise or lower the signal
Method in brief: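 HUVEC, 24 h post-dose; VCAM-1 by ELISA. Bidirectional curve fit vs DMSO baseline. Parallel SRB total-protein stain (0.1% SRB after 10% TCA fixation, 560 nm) for cytotoxicity.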

[2] = read-out: Interferon-gamma inducible Protein 10 (IP10), CXCL10 (gene 3627); assay: BSK_BE3C_IP10: BioMAP Diversity Plus: BE3C Assay for Interferon-gamma inducible Protein 10 (IP10) Biomarker Activity (AID 2283034); details: primary human bronchial epithelial cells; actives raise or lower the signal
Method in brief: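 ELISA readout of IP-10 in BE3C system: primary human bronchial epithelial cells, 24 h post-dosing; bidirectional curve fit vs DMSO baseline.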

[3] = read-out: Monokine induced gamma interferon (MIG), CXCL9 (gene 4283); assay: BSK_BE3C_MIG: BioMAP Diversity Plus: BE3C Assay for Monokine induced gamma interferon (MIG) Biomarker Activity (AID 2283035); details: primary human bronchial epithelial cells; actives raise or lower the signal
Method in brief: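 ELISA quantified MIG after 24 h exposure of primary bronchial epithelial cultures, analysed in both directions relative to DMSO. Cytotoxicity tracked in parallel cultures by sulforhodamine B staining.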

[4] = read-out: Transforming growth factor beta 1 (TGFb1), TGFB1 (gene 7040); assay: BSK_BE3C_TGFb1: BioMAP Diversity Plus: BE3C Assay for Transforming growth factor beta 1 (TGFb1) Biomarker Activity (AID 2283036); details: primary human bronchial epithelial cells; actives raise or lower the signal
Method in brief: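 Read-out: ELISA for TGF-b1 in primary human bronchial epithelial cultures, 24 h post-dose. Bidirectional curve fitting vs DMSO control; gain or loss of signal both scored.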

[5] = read-out: urokinase plasminogen activator (uPA), PLAU (gene 5328); assay: BSK_BE3C_uPA: BioMAP Diversity Plus: BE3C Assay for urokinase plasminogen activator (uPA) Biomarker Activity (AID 2283038); details: primary human bronchial epithelial cells; actives raise or lower the signal
Method in brief: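 Using confluent primary human lung bronchial epithelial cultures, we dosed chemicals, waited 24 h, then ran a uPA ELISA, fitting bidirectionally against DMSO.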

[6] = read-out: Interleukin-6 (IL6), IL6 (gene 3569); assay: BSK_CASM3C_IL6: BioMAP Diversity Plus: CASM3C Assay for Interleukin-6 (IL6) Biomarker Activity for (AID 2283040); details: primary human coronary artery smooth muscle cells; actives raise or lower the signal
[7] = read-out: Tissue plasminogen activator (tPA), PLAT (gene 5327); assay: BSK_BE3C_tPA: BioMAP Diversity Plus: BE3C Assay for Tissue plasminogen activator (tPA) Biomarker Activity (AID 2283041); details: primary human bronchial epithelial cells; actives raise or lower the signal
Method in brief: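 ELISA read-out of tPA on human primary bronchial epithelial cells, 24 h post-dosing; bidirectional fit vs DMSO negative control/baseline.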

[8] = read-out: Interleukin-8 (IL8), CXCL8 (gene 3576); assay: BSK_CASM3C_IL8: BioMAP Diversity Plus: CASM3C Assay for Interleukin-8 (IL8) Biomarker Activity (AID 2283042); details: primary human coronary artery smooth muscle cells; actives raise or lower the signal;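 also: IL-8 protein level quantified by ELISA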
[9] = read-out: Human Leukocyte Antigen - DR isotype (HLADR), HLA-DRA (gene 3122); assay: BSK_CASM3C_HLADR: BioMAP Diversity Plus: CASM3C Assay for Human Leukocyte Antigen - DR isotype (HLADR) Biomarker Activity (AID 2283043); details: primary human coronary artery smooth muscle cells; actives raise or lower the signal;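 also: cell-surface HLA-DR protein level quantified by ELISA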
[10] = read-out: Macrophage colony-stimulating factor (MCSF), CSF1 (gene 1435); assay: BSK_CASM3C_MCSF: BioMAP Diversity Plus: CASM3C Assay for Macrophage colony-stimulating factor (MCSF) Biomarker Activity (AID 2283044); details: primary human coronary artery smooth muscle cells; actives raise or lower the signal;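 also: M-CSF protein amount quantified by ELISA after 24 h exposure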

Measured: AC50

S=C(NC1CCCCC1)NC1CCCCC1
inactive: all assays above

O=Nc1ccc(O)cc1
inactive: all assays above

c1ccc(-c2ccccn2)nc1
inactive: all assays above

CCCCC/C=C\C/C=C\CCCCCCCC(=O)OC
inactive: [4] | [5] | [7] | [8]
active: [1] 36.2 µM | [2] 24.9 µM | [3] 38.5 µM | [6] 20 µM | [9] 20 µM | [10] 20 µM

CC(C)C(=O)C(C)C
inactive: all assays above

CCCCC(CC)COC(=O)c1ccccc1O (configuration not stated)
active: [1] 14.9 µM
inactive: all other assays above

CCCCCCCCCCCCCCCC[N+](C)(C)CC
active: [1] 1.9 µM | [2] 2.19 µM | [3] 9.57 µM | [4] 0.599 µM | [5] 2.25 µM | [6] 4.5 µM | [7] 0.797 µM | [8] 5.98 µM | [9] 2.97 µM | [10] 1.93 µM

N#[N+]c1ccc2c(S(=O)(=O)[O-])cccc2c1O
inactive: all assays above

CO[Si](OC)(OC)c1ccccc1
inactive: [1] | [2] | [3] | [5] | [6] | [7] | [8] | [9] | [10]
active: [9] 3.86 µM

CCCCC(CC)COCC1CO1 (configuration not stated)
not listed: [4]
inactive: all other assays above

O=c1c2ccccc2oc2ccccc12
inactive: all assays above

CCOc1nc(F)cc2nc(S(=O)(=O)Nc3c(Cl)cccc3C(=O)OC)nn12
inactive: all assays above

C=CCOc1c(Br)cc(Br)cc1Br
active: [1] 31.5 µM | [2] 30.9 µM | [4] 6.57 µM | [5] 20 µM | [6] 27.5 µM | [7] 8.88 µM | [8] 27.1 µM | [9] 26.8 µM | [10] 28.3 µM
inactive: [3]

c1ccc2c(c1)ccc1ncccc12
inactive: all assays above

CC1OC1C1CCC2(C)OC2C1 (configuration not stated)
inactive: all assays above

C=CC(=O)OCC(Br)CBr (configuration not stated)
inactive: [4] | [5] | [7]
active: [1] 20 µM | [2] 23.3 µM | [3] 31.4 µM | [6] 26 µM | [8] 30.4 µM | [9] 11.1 µM | [10] 20 µM

COc1ccc2nc(N)sc2c1
inactive: all assays above

CCCCCCCCc1ccc(Nc2ccc(CCCCCCCC)cc2)cc1
inactive: all assays above

O=C(Cl)c1cc(C(=O)Cl)cc(C(=O)Cl)c1
active: [1] 14.8 µM | [2] 30.4 µM | [3] 39.1 µM | [5] 20 µM | [6] 26.1 µM | [7] 31.8 µM | [8] 30.3 µM | [9] 15.5 µM | [10] 14.5 µM
inactive: [4]

O=C(c1ccc(O)cc1)c1ccc(O)cc1O
not listed: [4]
inactive: all other assays above

O=C1CCCN1CCO
not listed: [4]
inactive: all other assays above

CCCCNc1ccc(NCCCC)c2c1C(=O)c1ccccc1C2=O
active: [2] 4.33 µM | [4] 5 µM | [5] 5 µM
inactive: all other assays above

C=CC=CC=CCCCCC
active: [2] 5 µM | [9] 5 µM
inactive: all other assays above

C#CC1(O)CC[C@H]2[C@@H]3CCC4=CCCC[C@@H]4[C@H]3CC[C@@]21C (some centres not stated)
active: [1] 15.1 µM | [2] 34.8 µM | [3] 36 µM | [5] 20 µM | [6] 6.06 µM | [8] 32.8 µM | [9] 34.8 µM | [10] 20 µM
inactive: [4] | [7]

c1ccc2c(c1)ccc1cc3c(ccc4ccccc43)cc12
inactive: all assays above

O=C(Nc1ccccc1SSc1ccccc1NC(=O)c1ccccc1)c1ccccc1
active: [1] 20 µM | [2] 1.03 µM | [9] 5.29 µM
inactive: all other assays above

C=C[Si](OC(C)=O)(OC(C)=O)OC(C)=O
not listed: [4]
inactive: all other assays above

Nc1ccc(N)c(Cl)c1
active: [1] 20 µM and 19.6 µM | [10] 8.11 µM and 1.83 µM
not listed: [4]
inactive: all other assays above

COCc1c(C(C)C)nc(C(C)C)c(/C=C/[C@@H](O)C[C@@H](O)CC(=O)O)c1-c1ccc(F)cc1
active: [8] 0.0375 µM
inactive: all other assays above

CN1C(=O)N(C)C(O)C1O (configuration not stated)
not listed: [4]
inactive: all other assays above

CCO[Si](CCCN=C=O)(OCC)OCC
inactive: all assays above

CCOC(=O)c1ccccc1C(=C1C=C(Br)C(=O)C(Br)=C1)c1cc(Br)c(O)c(Br)c1
active: [1] 20.6 µM and 20.1 µM | [2] 3.73 µM and 3.06 µM | [3] 5.86 µM and 5.17 µM | [5] 3.81 µM and 4.21 µM | [7] 2.55 µM and 2.71 µM
inactive: [6] | [8] | [9] | [10]

C/C=C\C/C=C/CCCCCCCCOC(C)=O
active: [1] 29.3 µM | [2] 20 µM | [9] 20 µM | [10] 20 µM
inactive: all other assays above

C=CCOCC(O)CCl (configuration not stated)
inactive: all assays above

CCO[Si](C)(OCC)OCC
not listed: [4]
inactive: all other assays above

CC(C)(c1cc(Br)c(OCCO)c(Br)c1)c1cc(Br)c(OCCO)c(Br)c1
active: [1] 11.4 µM | [2] 4.54 µM | [10] 4.39 µM
inactive: all other assays above
